# Measurements from PubChem BioAssay AID1985 (Southern Research Specialized Biocontainment Screening …, 2009).
# In all, about 2,300 compounds went through this assay and about 1,000 (43%) were called active. No rule for the calls is given here. So high a share suggests a set chosen from earlier hits. Some of the results follow. Where a call stands in place of a potency, no number is given. Potency and affinity values are given separately.
# Test: PhoP regulon inhibitor project modified counter assay, GFP fluorescence readout, dose response (AID 1985)
# Conditions: S. Typhi, 4 h; series mostly up to 150 µM
row,Structure (SMILES),outcome
1,COC(=O)c1ccc(CSc2nc3ccccc3c(=O)n2-c2ccc(OC)c(OC)c2)o1,inactive
2,Cc1c(/C=N/NC(=O)c2ccc3c(c2)OCO3)cnn1C,inactive
3,COc1ccc(C(=O)O/N=C2\C(=O)N(C)c3ccccc32)cc1,inactive
4,O=C(Nc1ccc(N2CCOCC2)cc1)C1CCN(S(=O)(=O)c2ccccc2F)CC1,inactive
5,CCc1cccc2c(C=C(C#N)C#N)cn(CC(=O)N3CCCCCC3)c12,inactive
6,CC(=O)NCc1ccc(C(=O)CCl)cc1,inactive
7,CCOC(=O)c1ccc(S(=O)(=O)N2CCN(CCC#N)CC2)cc1,inactive
8,CN(C)[C@@H]1C(=O)C(C(N)=O)=C(O)[C@@]2(O)C(=O)C3=C(O)c4c(O)cccc4[C@@](C)(O)C3[C@H](O)C12 (stereo not given in full),inactive
9,O=C1c2c(O)ccc(O)c2C(=O)c2c(NCCNCCO)ccc(NCCNCCO)c21,inactive
10,C[C@@H](NC(=O)/C(C#N)=C/c1ccc(O)c(O)c1)c1ccccc1,inactive
11,Cc1nc2cc(C(=O)N3CCC4(CC3)OCCO4)ccc2n1-c1cccc(F)c1,inactive
12,COC(=O)C1=C(C)N(CC2CC2)C(=O)N[C@H]1c1ccc(Br)cc1,inactive
13,COC(=O)C1=C(C)N(Cc2ccco2)C(=O)N[C@H]1c1ccc(Br)cc1,inactive
14,COc1ccc(CC(=O)N(Cc2cc3cc(OC)ccc3[nH]c2=O)C(C)C)cc1,inactive
15,COc1ccc2c(C(=O)CN(C)C3CCCCC3)c[nH]c2c1,inactive
16,COC(=O)NNS(=O)(=O)c1ccc(C)cc1,inactive
17,Cc1cc([N+](=O)[O-])nn1CC(=O)Nc1cccc2nonc12,inactive
18,N#CCC(=O)N/N=C/c1ccccc1Cl,inactive
19,Cc1[nH]nc2c1C1(CCC3(CC1)OCCO3)C(C#N)=C(N)O2,inactive
20,NC(=O)COc1c(-c2ccco2)oc2ccccc2c1=O,inactive
21,CCOC(=O)c1cccc(NC(=O)c2cccs2)c1,inactive
22,COc1ccc(-c2nc3ccc(C(=O)NCC(OC)OC)cc3nc2-c2ccc(OC)cc2)cc1,inactive
23,COc1ccc(-c2noc(CCC(=O)Nc3cccc(C)c3)n2)cc1,inactive
24,COC(=O)c1ccc(NC(=S)NNC(=O)c2ccccc2)cc1,inactive

row,Structure (SMILES),outcome
1,O=C(NNC(=O)c1cccs1)c1ccc2ccccc2c1,inactive
2,CCCOc1ccc(C2C(C(=O)c3ccc(C)o3)=C(O)C(=O)N2CCCn2ccnc2)cc1 (stereo not given),inactive
3,Clc1ccc(-c2cc(C3CCNCC3)[nH]n2)c(Cl)c1,inactive
4,C=CCn1c(C)c(C(C)=O)c(SC)nc1=S,inactive
5,COc1ccc(CNC(=O)C(c2cccs2)N(C(=O)c2csnn2)C2CC2)cc1 (stereo not given),inactive
6,COCCN1C(=O)C(=O)/C(=C(/O)c2cccc(OC)c2)C1c1ccncc1 (stereo not given),inactive
7,CCC1(CC)C(=O)NC(=O)NC1=Nc1cccc(OC)c1,inactive
8,CCC(=O)c1ccc(OCC(O)CNCCc2ccc(Cl)cc2)cc1 (stereo not given),inactive
9,Cn1c(=O)cc(SCC(=O)N2CCN(C3CCCCC3)CC2)c2ccccc21,inactive
10,Cn1c(C(O)c2ccccc2F)nc(Cl)c1Cl (stereo not given),inactive
11,CSc1ccccc1NC(=O)CN1CCCCC1C (stereo not given),inactive
12,CNS(=O)(=O)c1cccc(C(=O)OCc2cc(=O)oc3c(C)c(O)ccc23)c1,inactive
13,O=C(N/N=C/c1ccc(F)c(F)c1)c1cc2c(s1)-c1ccccc1CC2,inactive
14,CC(C)(C)Nc1nc(-c2ccccn2)nc2ccccc12,inactive
15,CC(C)(C)NC(=O)/C=C/c1ccc(C(F)(F)F)cc1,inactive
16,COCCN1CC(=O)N2C(c3cccc(OC)c3)c3[nH]c4ccccc4c3C[C@H]2C1=O (stereo not given in full),inactive
17,Cc1ccc2c(c1)C1CN(C)CCC1N2C(=O)COc1ccccc1F (stereo not given),inactive
18,c1ccc(CN2CCC(Nc3nc(-c4cccs4)nc4ccccc34)CC2)cc1,inactive
19,CCOC(=O)c1cc(-c2ccc(F)cc2)n(CCC(=O)NC2CCN(Cc3ccccc3)CC2)c1C,inactive
20,c1ccc(CN2CCC(Nc3nc(-c4ccccc4)nc4ccccc34)CC2)cc1,inactive
21,c1ccc(CN2CCC(N3CCN(Cc4ccc5c(c4)OCO5)CC3)CC2)cc1,inactive
22,Cc1cc2ccccc2c(=O)n1CC(=O)NCCC1=CCCCC1,inactive
23,Cc1ccccc1C(=O)c1cccn1CC(=O)NCCC1=CCCCC1,inactive
24,Clc1ccc(OCc2nc(-c3ccc(Br)o3)no2)cc1,inactive

row,Structure (SMILES),outcome
1,CN1CCN(c2ccccc2NC(=O)c2cc3c(s2)-c2ccccc2OC3)CC1,inactive
2,NCC/C=C1/c2ccccc2CSc2ccccc21,inactive
3,c1ccc2c(Nc3nnc(-c4ccncc4)s3)cccc2c1,inactive
4,O=C(Nc1ccc(N2CCOCC2)cc1)c1ccc(S(=O)(=O)NCc2ccco2)cc1,inactive
5,CCc1cccc(NC(=O)CSC2=NS(=O)(=O)c3ccccc32)c1,inactive
6,O=C(CNC(=O)Cn1ccc2ccccc2c1=O)NCCCN1CCCCCC1,inactive
7,O=C1CCCN1CCC1CCN(C2CC(=O)N(c3ccc(Cl)cc3)C2=O)CC1 (stereo not given),inactive
8,CC(NCC(O)COCCC12CC3CC(CC(C3)C1)C2)c1ccccc1 (stereo not given),inactive
9,CS(=O)(=O)c1cnc2c(-c3ccsc3)cnn2c1N,inactive
10,O=C(CCSCc1ccccc1F)NCc1cccs1,inactive
11,CC(OC(=O)Cc1coc2cc3c(cc12)CCC3)C(=O)NCc1ccc2c(c1)OCO2 (stereo not given),inactive
12,COc1cc2[nH]c(=S)n(CC3CCCO3)c(=O)c2cc1OC (stereo not given),inactive
13,Cc1ccc(NC2OC(CO)C(O)C(O)C2O)cc1 (stereo not given),inactive
14,Cc1cn([C@H]2C[C@H](N=[N+]=[N-])[C@@H](CO)O2)c(=O)[nH]c1=O,inactive
15,O=C(COC(=O)CNC(=O)c1ccccc1)Nc1ccc(F)c([N+](=O)[O-])c1,inactive
16,Cc1[nH]nc2c1C(c1ccc(-c3ccccc3C#N)o1)C(C#N)=C(N)O2 (stereo not given),inactive
17,O=C(NCc1cccs1)C(=O)NCC(c1ccco1)N1CCN(c2ccc(F)cc2)CC1 (stereo not given),inactive
18,CCCN(CCC)CC(=O)Nc1cccc2c1OCO2,inactive
19,CC(=O)c1cccc(NC(=S)NNC(=O)c2ccco2)c1,inactive
20,O=C(NC(=S)Nc1c(F)cc(F)cc1Br)c1ccc2c(c1)OCCO2,inactive
21,O=C(/C=C/c1ccco1)NC(=S)Nc1cccc(-c2nc3ccccc3o2)c1,inactive
22,O=C(/C=C/c1ccccc1)NNC(=O)c1ccco1,inactive
